Laboratory results: the supplement of paper PMC11732987, “Enantioselective OTUD7B fragment discovery through chemoproteomics screening and high-throughput optimisation” (Communications Chemistry, 2025)

Columns and labels:
Experiment in all cases: log2 ratio of Biotin-Ahx-Ub-VS probe labelling (fragment/DMSO); higher = less target engagement (more negative = stronger competition), active = hit call of the paper (q ≤ 0.05, log2 ratio ≤ -1)
Details in all cases: compound concentration: 200 uM; treatment time: 3 h
OTUD6B = biological target: T1, OTUD6B (UniProt Q8N6M0)
T1 sequence (whole entry): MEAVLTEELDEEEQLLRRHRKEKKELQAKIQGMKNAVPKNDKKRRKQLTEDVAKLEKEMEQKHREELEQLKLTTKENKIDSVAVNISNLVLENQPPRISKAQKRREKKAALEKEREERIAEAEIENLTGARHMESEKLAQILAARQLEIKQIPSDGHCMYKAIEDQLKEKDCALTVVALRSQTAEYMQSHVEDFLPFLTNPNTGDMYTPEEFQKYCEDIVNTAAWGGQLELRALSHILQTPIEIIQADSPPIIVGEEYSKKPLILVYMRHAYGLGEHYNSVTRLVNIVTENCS
How it was run: (§1)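 Using Biotin-Ahx-Ub-VS at 0.5 µM final for 1 h, DUBs were labelled in HEK293T lysate (495 µg per sample) that had first been treated in triplicate with fragment at 200 µM or vehicle for 3 h. NeutrAvidin enrichment, LysC and trypsin digestion and diaPASEF LC-MS/MS followed. Spectronaut label-free quantities were global-median-normalised. Values are average log2 fragment/vehicle ratios by unpaired t-test, using proteins with ≥2 unique peptides.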

OTUD7B = biological target: T2, OTUD7B (UniProt Q6GQQ9)
T2 sequence (whole entry): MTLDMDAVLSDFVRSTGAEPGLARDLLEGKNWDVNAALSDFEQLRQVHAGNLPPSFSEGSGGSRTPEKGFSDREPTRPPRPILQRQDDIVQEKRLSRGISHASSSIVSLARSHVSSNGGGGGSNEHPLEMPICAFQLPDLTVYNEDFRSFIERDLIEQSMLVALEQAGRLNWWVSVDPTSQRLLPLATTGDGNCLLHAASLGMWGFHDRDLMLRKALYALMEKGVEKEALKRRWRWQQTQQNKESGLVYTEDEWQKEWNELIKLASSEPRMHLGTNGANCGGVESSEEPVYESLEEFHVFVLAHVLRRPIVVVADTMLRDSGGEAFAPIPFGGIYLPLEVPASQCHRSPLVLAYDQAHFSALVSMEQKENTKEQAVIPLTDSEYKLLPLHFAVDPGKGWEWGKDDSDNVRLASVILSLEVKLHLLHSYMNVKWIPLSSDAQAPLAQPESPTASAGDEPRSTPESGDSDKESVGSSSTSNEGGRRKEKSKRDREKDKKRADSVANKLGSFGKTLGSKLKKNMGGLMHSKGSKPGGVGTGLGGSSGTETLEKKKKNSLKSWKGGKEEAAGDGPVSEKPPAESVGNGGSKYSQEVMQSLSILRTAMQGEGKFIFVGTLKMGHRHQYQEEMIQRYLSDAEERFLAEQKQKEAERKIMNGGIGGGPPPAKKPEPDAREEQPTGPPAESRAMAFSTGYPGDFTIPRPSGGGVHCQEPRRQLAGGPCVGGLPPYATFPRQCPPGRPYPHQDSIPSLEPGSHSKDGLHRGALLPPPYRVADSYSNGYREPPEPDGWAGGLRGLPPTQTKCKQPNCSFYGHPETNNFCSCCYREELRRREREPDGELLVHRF
How it was run: as §1

PRPF8 = PRPF8 (UniProt Q6P2Q9)
How it was run: as §1

PSMD7 = biological target: T3, PSMD7 (UniProt P51665)
T3 sequence (whole entry): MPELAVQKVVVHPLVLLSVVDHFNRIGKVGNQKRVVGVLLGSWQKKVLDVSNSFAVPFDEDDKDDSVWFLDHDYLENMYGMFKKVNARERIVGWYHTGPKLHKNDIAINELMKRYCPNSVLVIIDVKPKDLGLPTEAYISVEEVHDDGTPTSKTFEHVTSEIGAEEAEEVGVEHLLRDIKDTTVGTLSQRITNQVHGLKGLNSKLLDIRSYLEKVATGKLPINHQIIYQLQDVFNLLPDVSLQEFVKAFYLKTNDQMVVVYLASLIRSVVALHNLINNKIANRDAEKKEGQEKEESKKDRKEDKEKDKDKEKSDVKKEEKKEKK
How it was run: as §1

UCHL1 = UCHL1 (UniProt P09936)
Sequence of UCHL1 (P09936 whole entry, looked up): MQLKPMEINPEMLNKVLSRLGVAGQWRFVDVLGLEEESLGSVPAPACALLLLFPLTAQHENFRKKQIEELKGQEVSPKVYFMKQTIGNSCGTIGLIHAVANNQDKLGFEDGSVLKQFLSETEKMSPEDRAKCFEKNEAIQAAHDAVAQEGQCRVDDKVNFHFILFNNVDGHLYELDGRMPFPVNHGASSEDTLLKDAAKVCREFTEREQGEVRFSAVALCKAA
How it was run: as §1

UCHL3 = biological target: T4, UCHL3 (UniProt P15374)
T4 sequence (whole entry): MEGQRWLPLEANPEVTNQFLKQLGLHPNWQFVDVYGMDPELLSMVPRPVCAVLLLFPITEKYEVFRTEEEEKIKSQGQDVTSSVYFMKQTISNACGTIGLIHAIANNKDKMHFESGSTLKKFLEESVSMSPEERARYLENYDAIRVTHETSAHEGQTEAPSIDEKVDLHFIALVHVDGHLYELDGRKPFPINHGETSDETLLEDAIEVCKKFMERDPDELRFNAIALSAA
How it was run: as §1

UCHL5 = biological target: T5, UCHL5 (UniProt Q9Y5K5)
T5 sequence (whole entry): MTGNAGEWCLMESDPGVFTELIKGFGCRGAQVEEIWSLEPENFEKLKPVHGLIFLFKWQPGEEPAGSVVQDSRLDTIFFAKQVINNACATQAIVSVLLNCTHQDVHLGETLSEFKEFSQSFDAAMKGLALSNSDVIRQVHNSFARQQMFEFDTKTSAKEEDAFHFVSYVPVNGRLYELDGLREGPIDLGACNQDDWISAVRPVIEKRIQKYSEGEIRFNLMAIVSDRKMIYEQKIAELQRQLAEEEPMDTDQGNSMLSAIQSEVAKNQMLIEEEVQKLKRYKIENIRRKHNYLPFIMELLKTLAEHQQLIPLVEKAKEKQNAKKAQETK
How it was run: as §1

USP10 = USP10 (UniProt Q14694)
Sequence of USP10 (Q14694 whole entry): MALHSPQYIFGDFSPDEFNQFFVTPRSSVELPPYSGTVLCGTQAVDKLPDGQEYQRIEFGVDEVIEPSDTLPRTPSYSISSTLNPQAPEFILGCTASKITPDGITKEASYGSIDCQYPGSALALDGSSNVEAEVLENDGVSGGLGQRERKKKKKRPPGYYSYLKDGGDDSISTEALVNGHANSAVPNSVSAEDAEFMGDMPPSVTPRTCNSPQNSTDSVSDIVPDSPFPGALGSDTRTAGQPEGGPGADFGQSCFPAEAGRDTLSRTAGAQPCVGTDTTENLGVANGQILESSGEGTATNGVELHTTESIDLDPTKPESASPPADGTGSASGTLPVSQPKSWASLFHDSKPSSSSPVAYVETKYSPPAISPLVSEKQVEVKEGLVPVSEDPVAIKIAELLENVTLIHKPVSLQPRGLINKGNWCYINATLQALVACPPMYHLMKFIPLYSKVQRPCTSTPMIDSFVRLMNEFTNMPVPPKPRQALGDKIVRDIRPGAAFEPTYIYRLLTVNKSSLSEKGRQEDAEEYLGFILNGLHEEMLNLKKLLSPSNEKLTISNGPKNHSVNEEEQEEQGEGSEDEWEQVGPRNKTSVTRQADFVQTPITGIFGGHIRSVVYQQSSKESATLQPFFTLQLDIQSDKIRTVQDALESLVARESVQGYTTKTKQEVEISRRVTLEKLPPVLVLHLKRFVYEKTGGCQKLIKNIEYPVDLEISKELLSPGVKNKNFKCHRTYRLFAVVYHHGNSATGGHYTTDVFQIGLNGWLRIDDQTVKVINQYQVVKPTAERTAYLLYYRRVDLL
How it was run: as §1

USP15 = biological target: T6, USP15 (UniProt Q9Y4E8)
T6 sequence (whole entry): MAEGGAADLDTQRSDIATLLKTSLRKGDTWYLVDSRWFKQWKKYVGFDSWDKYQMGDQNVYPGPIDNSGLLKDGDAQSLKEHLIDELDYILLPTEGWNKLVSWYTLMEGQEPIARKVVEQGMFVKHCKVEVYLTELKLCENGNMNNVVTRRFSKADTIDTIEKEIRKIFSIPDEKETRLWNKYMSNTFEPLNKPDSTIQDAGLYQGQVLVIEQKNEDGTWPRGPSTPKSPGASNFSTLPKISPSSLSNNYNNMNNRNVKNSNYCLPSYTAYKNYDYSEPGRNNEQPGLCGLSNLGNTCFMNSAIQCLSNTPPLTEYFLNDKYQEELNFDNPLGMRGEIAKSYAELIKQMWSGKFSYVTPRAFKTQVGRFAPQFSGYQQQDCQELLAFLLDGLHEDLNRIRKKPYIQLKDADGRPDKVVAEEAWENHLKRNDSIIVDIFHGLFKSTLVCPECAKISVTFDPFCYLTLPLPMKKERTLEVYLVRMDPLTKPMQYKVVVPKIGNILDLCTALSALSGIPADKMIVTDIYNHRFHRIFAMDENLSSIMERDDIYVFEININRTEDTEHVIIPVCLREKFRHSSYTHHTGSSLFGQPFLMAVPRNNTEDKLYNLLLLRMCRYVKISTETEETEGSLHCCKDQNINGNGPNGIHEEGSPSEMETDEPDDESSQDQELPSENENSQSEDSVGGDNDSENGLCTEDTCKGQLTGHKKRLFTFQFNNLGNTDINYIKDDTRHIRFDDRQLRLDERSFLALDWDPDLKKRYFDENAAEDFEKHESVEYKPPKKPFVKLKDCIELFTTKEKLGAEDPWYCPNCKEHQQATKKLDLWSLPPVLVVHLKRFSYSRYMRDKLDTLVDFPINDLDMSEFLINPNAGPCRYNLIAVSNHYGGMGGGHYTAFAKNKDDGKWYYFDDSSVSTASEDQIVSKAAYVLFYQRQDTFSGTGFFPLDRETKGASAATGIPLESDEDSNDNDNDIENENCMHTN
How it was run: as §1

USP16 = USP16 (UniProt Q9Y5T5)
Sequence of USP16 (Q9Y5T5 whole entry, looked up): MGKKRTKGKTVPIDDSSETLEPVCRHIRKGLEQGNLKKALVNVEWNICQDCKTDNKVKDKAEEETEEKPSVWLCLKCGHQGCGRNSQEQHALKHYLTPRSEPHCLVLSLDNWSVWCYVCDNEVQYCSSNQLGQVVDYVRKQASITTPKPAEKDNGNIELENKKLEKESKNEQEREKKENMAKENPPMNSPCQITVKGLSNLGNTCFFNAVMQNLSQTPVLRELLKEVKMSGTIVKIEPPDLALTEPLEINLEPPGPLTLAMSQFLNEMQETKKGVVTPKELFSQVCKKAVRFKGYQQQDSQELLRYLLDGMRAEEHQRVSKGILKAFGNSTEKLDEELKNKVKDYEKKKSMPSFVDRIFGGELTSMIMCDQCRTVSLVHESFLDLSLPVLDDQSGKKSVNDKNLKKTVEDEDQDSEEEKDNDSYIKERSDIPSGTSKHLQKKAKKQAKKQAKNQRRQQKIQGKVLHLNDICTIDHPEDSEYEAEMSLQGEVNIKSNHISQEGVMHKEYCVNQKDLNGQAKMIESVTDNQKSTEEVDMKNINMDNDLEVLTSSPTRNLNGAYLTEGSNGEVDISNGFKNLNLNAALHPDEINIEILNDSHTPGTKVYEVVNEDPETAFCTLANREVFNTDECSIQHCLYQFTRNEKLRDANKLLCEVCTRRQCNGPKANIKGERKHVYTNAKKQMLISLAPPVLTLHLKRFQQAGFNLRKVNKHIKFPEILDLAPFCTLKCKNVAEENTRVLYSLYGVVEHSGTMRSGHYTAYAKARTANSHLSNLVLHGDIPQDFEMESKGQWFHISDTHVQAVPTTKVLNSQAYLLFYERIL
How it was run: as §1

Measured: log2 ratio of Biotin-Ahx-Ub-VS probe labelling

CN(C(=O)CCl)c1nc2ccccc2s1
inactive: OTUD6B -0.243 | OTUD7B -0.119 | PRPF8 0.183 | PSMD7 0.069 | UCHL1 -0.925 | UCHL3 0.484 | UCHL5 -0.343 | USP10 -0.116 | USP15 -0.217 | USP16 0.0425
